Rows were chosen to be rich in hits. Some 11% of all compounds tested hit in one or more screens of this group.
USP30 inh: blocks human USP30 ubiquitin-rhodamine cleavage. inhibition, % at 25 µM. Q70CQ3. purified USP30, Ub-rhodamine cleavage fluorescence. hit rate 5.3% among 47,000
OTUD3 inh: blocks human OTUD3 ubiquitin-rhodamine cleavage; purified OTUD3, Ub-rhodamine fluorescence, 2 h; inhibition, % at 25 µM; hit rate 0.7% among 47,000; AID 1645858
Target sequence (Q5T2D3 whole entry, looked up): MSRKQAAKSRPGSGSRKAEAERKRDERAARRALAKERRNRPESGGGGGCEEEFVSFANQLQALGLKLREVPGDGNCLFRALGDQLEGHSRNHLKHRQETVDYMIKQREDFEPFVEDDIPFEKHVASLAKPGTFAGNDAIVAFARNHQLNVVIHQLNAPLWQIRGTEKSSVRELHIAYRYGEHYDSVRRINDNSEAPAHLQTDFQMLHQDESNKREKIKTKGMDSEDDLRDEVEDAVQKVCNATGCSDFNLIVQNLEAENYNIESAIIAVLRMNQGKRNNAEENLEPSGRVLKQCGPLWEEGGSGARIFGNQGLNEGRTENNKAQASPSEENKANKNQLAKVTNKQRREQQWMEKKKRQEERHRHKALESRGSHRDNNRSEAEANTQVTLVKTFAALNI
USP28 inh: blocks human USP28 ubiquitin-rhodamine cleavage; hit rate 3% among 47,000; AID 1645857; inhibition, % at 25 µM; purified USP28, Ub-rhodamine cleavage fluorescence, 30 min; Q96RU2
USP17 inh: inhibitors of human USP17 deubiquitinase. A8MUK1. purified USP17, Ub-rhodamine cleavage fluorescence, 3 h. inhibition, % at 50 µM. hit rate 6.5% among 47,000. AID 1645855
Active calls of the source: *; x = no result shown. Rule as the data show it: active = inhibition above about 30%; inactive = the rest.

SMILES	USP30 inh	OTUD3 inh	USP28 inh	USP17 inh
COc1ccc(C2C(C(N)=O)=C(C)Nc3nc(SCc4ccccc4)nn32)cc1 (centres undefined)	-42	0	-8	-7
O=S(=O)(c1ccccc1)c1nnn2c1nc(NCc1ccc(Cl)cc1)c1ccccc12	19	10	9	42*
O=C(Nc1ccc(SCc2nnc(-c3ccccc3)o2)cc1)C1CC1	0	-11	61*	-29
O=c1oc2ccccc2cc1S(=O)(=O)N1CCCCC1	0	1	-2	5
O=C(Nc1ccc(-c2nnc3n2CCCCC3)cc1)c1cc2ccccc2o1	-2	-15	35*	-2
O=C(Cn1c(-c2nc(-c3cccc(F)c3)no2)cccc1=O)NCc1ccco1	-36	25	23	40*
O=C(c1ccccc1)c1cccc2c1NCC2	20	11	43*	16
O=C(c1ccc2c(c1)nnn2C1CCCC1)N1CCN(c2ccccc2)CC1	1	-6	-9	0
Cc1ccc2c(=O)c3c([nH]c2c1C)CCN(CC(=O)NCc1ccccc1)C3	40*	1	18	72*
COC(=O)c1sc2cc([N+](=O)[O-])sc2c1NC(C)=O	2	-2	-1	-15
COc1ccc(-c2nc3n(n2)C(c2cccc(O)c2)C2=C(CCCC2=O)N3)cc1 (centres undefined)	13	-9	2	51*
Cc1cccn2c(=O)c(C(=O)NCCc3cccs3)cnc12	x	-1	x	11
COc1ccc(CN2C(=O)CCC2(C)C(=O)NCCC(C)C)cc1 (centres undefined)	-9	-8	-8	-4
O=C(Cn1c(=O)c2ccccc2n(CC(=O)Nc2ccc(F)c(Cl)c2)c1=O)NCc1ccco1	45*	49*	39*	62*
O=C(Nc1cccc(F)c1)c1cc(-c2ccncc2)n(-c2ccc(F)cc2)n1	15	3	2	6
Cc1ncc(-c2cncc(CC3CCN(S(C)(=O)=O)CC3)n2)n1C	9	12	5	5
COc1ccccc1Nc1ncc(C(=O)NCc2ccc(F)cc2)c2ccccc12	-29	-2	-4	35*
NC(=O)c1cc(CC2CCCN(C(=O)C3CCC3)CC2)ncn1 (centres undefined)	11	8	12	16
CCOc1ccc(NC(=O)CSc2nnc(Cc3cccc4ccccc34)n2C)cc1	46*	7	67*	65*
Cc1ccc(-n2nc(C(=O)NCc3ccccn3)cc2-c2cccnc2)cc1	3	2	4	-5
Cc1ccc(COc2cc(C(=O)NCc3ccccc3C)c3ccccc3n2)cc1	43*	24	16	20
O=C(c1ccc(N2CCc3ccccc32)nn1)N1CCc2ccccc21	1	-22	-23	52*
O=[N+]([O-])c1ccc(C(c2ccc[nH]2)c2ccc[nH]2)cc1	-55	1	-1	37*
O=C(Nc1ccc(Br)cc1)c1cc(=O)[nH]c2ccccc12	35*	5	15	7
O=C(Nc1cccc(C(F)(F)F)c1)c1ccc(-c2nc(-c3ccc(Cl)cc3Cl)cs2)cc1	14	10	0	32*
SMILES	USP30 inh	OTUD3 inh	USP28 inh	USP17 inh
C[C@@]12CCc3occc3C1CCC13CC(CCC12)[C@@](O)(CO)C3 (some centres undefined)	32*	16	2	47*
COc1ccccc1NS(=O)(=O)c1ccc(Cl)c(NS(=O)(=O)c2ccccc2OC)c1	0	-5	-96	-1
CCCC(=O)NC1(c2nc(-c3ccncc3)no2)CCCCC1	2	2	0	3
CCc1c(Cl)c(O)c(Cl)c(O)c1C(=O)O[C@H]1C(C)O[C@@H](OC/C2=C\C=C\CC(O)/C(C)=C/C(CC)C(O[C@@H]3OC(C)(C)[C@H](O)C(OC(=O)C(C)C)[C@@H]3O)/C(C)=C/C(C)=C/CC(C(C)O)OC2=O)[C@@H](OC)C1O (some centres undefined)	91*	32*	85*	2
COc1cc2c(cc1OC)-c1c(c(C(=O)N3CCCC3)nn1-c1ccccc1F)C2	99*	5	76*	76*
Cc1cccc(OCC(O)CN2CCN(c3ccccn3)CC2)c1 (centres undefined)	17	4	5	2
CCC1=C(c2ccc(C)cc2)S(=O)(=O)NC1=NCC(=O)NCc1ccc(OC)cc1	-6	-5	-11	-11
COc1ccc(C(=O)CSc2ccc3nnc(-c4cccnc4)n3n2)cc1	-19	-10	-21	-7
Fc1cccc(C2(c3nnc(C4CC4)o3)CCOCC2)c1	9	6	10	7
CC(O)CNCc1nn(Cc2ccccc2)nc1-c1ccccc1 (centres undefined)	0	0	-1	-8
O=C(COC(=O)c1ccc2c(c1)S(=O)(=O)N=C1CCCCCN12)NCCc1ccc(F)cc1	5	-1	2	x
Cc1nc(N2CCCC2)ncc1-c1cc(=O)[nH]c(NCCc2ccccc2)n1	64*	5	5	50*
CCOc1ccccc1C(=O)NCC(=O)OC(C(=O)c1c[nH]c2ccccc12)c1ccccc1 (centres undefined)	-34	-8	-5	54*
CCc1nc(-c2cccc(NC(=O)C3CC(=O)N(c4ccc(C)c(C)c4)C3)c2)no1 (centres undefined)	60*	27	27	60*

Source: PubChem (Buhrlage Lab, Dana-Farber Cancer Institute and Novartis Institutes for BioMedical Research (Cambridge, Mass))
